Data on 38 compounds can be found in the supplement of paper PMC9948646.

Structures are written as SMILES.

This assay deals with gramicidin D channels in DC22:1PC lipid vesicles (bilayer-modifying potency). The assay can be described thus: initial Tl+ fluorescence quench rate relative to no-drug control (NormRate, gramicidin monomer-dimer shift) (ratio (fold of control)); higher = stronger bilayer-modifying effect (equilibrium shifted toward conducting dimers), active = 1.5 or more. Conditions: 10 µM; lipid concentration 50 µM; temperature: 25 °C. On the procedure: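 Stopped-flow fluorescence quench assay: ANTS-loaded DC22:1PC large unilamellar vesicles doped with gramicidin D (1:2000), 50 µM lipid, equilibrated 10 min with 10 µM drug (0.1% DMSO), mixed with Tl+ quench buffer at 25°C. Initial quench rate (Tl+ influx) was fitted with a modified stretched exponential and normalised to the no-drug control rate (NormRate); duplicates from two independent LUV preparations (triplicates for 7 drugs).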
For the compound `CC(C)c1ncc(-c2ccncc2)c([C@H]2CC[C@H](CNC(=O)c3cccnc3)CC2)n1`, the “initial Tl+ fluorescence quench rate” value is 1.02 (inactive).

In the case of `O=C(NCc1ccoc1)N1CCN(Cc2ccc3c(c2)OCO3)CC1`, the “initial Tl+ fluorescence quench rate” value was 1.11 (inactive).

As to `COc1cc(OC)cc(C(=O)NC[C@@H]2Cc3cc(Cl)cc(-c4ccncc4)c3O2)c1`, the “initial Tl+ fluorescence quench rate” value is 2.47 (active).

With `COc1ccccc1CNC(=O)c1cc(C2CC2)nc2c1cnn2C(C)C`, the “initial Tl+ fluorescence quench rate” value was 1.62 (active).

Consider `OCCc1ccc(Nc2nccc(-c3nnc4ccccn34)n2)cc1`, for which the “initial Tl+ fluorescence quench rate” value is 1.01 (inactive).

On to `CN1CCC[C@H]1CCO[C@](C)(c1ccccc1)c1ccc(Cl)cc1`, for which the “initial Tl+ fluorescence quench rate” value is 2.33 (active).

For the compound `O=C1N(Cc2cc3ccccc3s2)C[C@H]2CN(Cc3ccccc3)CCN12`, the “initial Tl+ fluorescence quench rate” value is 2.35 (active).

Turning to `CCOC(=O)c1c(NC(=O)c2c(F)c(F)c(F)c(F)c2F)sc(C(N)=O)c1C`, the “initial Tl+ fluorescence quench rate” value is 1.41 (inactive).

As to `c1coc(CNc2nc(N3CCCCC3)nc3ccccc23)c1`, the “initial Tl+ fluorescence quench rate” value is 1.02 (inactive).

Consider `O=C(Nc1nnc(-c2ccc(Cl)s2)o1)c1ccc(Cl)s1`, for which the “initial Tl+ fluorescence quench rate” value is 1.27 (inactive).

For `COc1cc(C(F)(F)F)nc2ccc(C)c(N)c12`, the “initial Tl+ fluorescence quench rate” value is 1.03 (inactive).

Consider `CO[C@@H](C(=O)N1Cc2[nH]nc(NC(=O)c3ccc(N4CCN(C)CC4)cc3)c2C1)c1ccccc1`, for which the “initial Tl+ fluorescence quench rate” value is 1.2 (inactive).

As to `COc1cc(-c2cc(-c3ccc(S(C)(=O)=O)cc3)cnc2N)ccc1O`, the “initial Tl+ fluorescence quench rate” value was 1.09 (inactive).

Regarding `Cc1cc(Nc2ccncc2)n2nc(C)c(-c3ccccc3Cl)c2n1`, the “initial Tl+ fluorescence quench rate” value is 1.03 (inactive).

In the case of `COc1cc(C2=NCCN2)cc2cc(-c3ccc(C4=NCCN4)cc3)oc12`, the “initial Tl+ fluorescence quench rate” value was 1.1 (inactive).

Consider `CNC(=O)CNc1nc(-c2ccccn2)nc2scc(-c3ccccc3)c12`, for which the “initial Tl+ fluorescence quench rate” value was 5.21 (active).

`COc1ccc(-c2cnc3ccc(N4CCCC4)nn23)cc1OC`: the “initial Tl+ fluorescence quench rate” value is 2.31 (active).

Turning to `O=C(NCc1nnc2n1CCCCC2)c1ccc(-c2ccc(F)cc2)o1`, the “initial Tl+ fluorescence quench rate” value is 1.08 (inactive).

For the compound `C[C@H]1CCCCN1C(=O)NCCc1coc(-c2ccc(F)cc2)n1`, the “initial Tl+ fluorescence quench rate” value was 1.06 (inactive).

Take `CNCC[C@H](Oc1ccc(C(F)(F)F)cc1)c1ccccc1`: the “initial Tl+ fluorescence quench rate” value was 1.41 (inactive).

`O=C(C1CCN(c2nnc(-n3cccc3)s2)CC1)N1CCC(Cc2ccccc2)CC1`: the “initial Tl+ fluorescence quench rate” value is 1.24 (inactive).

Take `COc1cccc(-n2nnnc2S(C)(=O)=O)c1`: the “initial Tl+ fluorescence quench rate” value is 1.06 (inactive).

For the compound `Cc1cc(C(=O)Nc2cnn(Cc3ccc(Cl)cc3Cl)c2)no1`, the “initial Tl+ fluorescence quench rate” value is 1.1 (inactive).

With `COc1ccc(N(CCc2cccc(C)n2)C(C)=O)cc1`, the “initial Tl+ fluorescence quench rate” value was 1.04 (inactive).

On to `CCOC(=O)NC(=O)c1ccsc1NC(=O)c1nc2ccccc2s1`, for which the “initial Tl+ fluorescence quench rate” value is 3.21 (active).

With `CN(C)c1cc(NC(=O)Nc2ccccc2)c2ccccc2n1`, the “initial Tl+ fluorescence quench rate” value is 1.74 (active).

With `NCC[C@H](O)C(=O)N[C@@H]1C[C@H](N)[C@@H](O[C@H]2O[C@H](CN)[C@@H](O)[C@H](O)[C@H]2O)[C@H](O)[C@@H]1O[C@H]1O[C@H](CO)[C@@H](O)[C@H](N)[C@H]1O`, the “initial Tl+ fluorescence quench rate” value is 1.02 (inactive).

On to `O=C(Nc1cccc(-c2ccc(NCCCN3CCCC3)nc2)c1)c1ccccc1`, for which the “initial Tl+ fluorescence quench rate” value is 1.2 (inactive).

Turning to `CCn1cnc2c(Nc3cc(F)cc(F)c3)nc(C#N)nc21`, the “initial Tl+ fluorescence quench rate” value was 1.21 (inactive).

Consider `Cc1ccc(S(=O)(=O)Nc2ccc(CN3CCN(C(=O)c4cccc(C#N)c4)CC3)cc2)cc1`, for which the “initial Tl+ fluorescence quench rate” value is 1.5 (active).

Consider `C[C@H](C(=O)Nc1ccc2oc(-c3ccncc3)nc2c1)c1ccccc1`, for which the “initial Tl+ fluorescence quench rate” value is 1.09 (inactive).

`CC(C)(C)c1cnc(NC(=O)c2ccccc2O)s1`: the “initial Tl+ fluorescence quench rate” value was 2.31 (active).

Turning to `Cc1noc(C)c1C(=O)N1CCC[C@@H](c2[nH]c3c(C)cccc3c2-c2ccncc2)C1`, the “initial Tl+ fluorescence quench rate” value is 1.73 (active).

As to `Cc1ccc(NC(=O)c2nc[nH]c2C(=O)Nc2nc3ccccc3[nH]2)c(C)c1`, the “initial Tl+ fluorescence quench rate” value is 1.88 (active).

Turning to `CC[P](CC)(CC)=[Au][S][C@H]1O[C@@H](COC(C)=O)[C@H](OC(C)=O)[C@@H](OC(C)=O)[C@@H]1OC(C)=O`, the “initial Tl+ fluorescence quench rate” value is 1.07 (inactive).

With `CCOc1ccc(-c2nc(NC(=O)CS(=O)(=O)c3ccccc3)sc2C)cc1`, the “initial Tl+ fluorescence quench rate” value was 3.58 (active).

Consider `CCCCc1ccc(NC(=O)Nc2ccc(O[C@H]3CCCC[C@@H]3N(C)c3ccccc3)c(F)c2)cc1`, for which the “initial Tl+ fluorescence quench rate” value was 1.35 (inactive).

For the compound `O=C(NCc1cc(Cl)cc(Cl)c1)c1c(C(F)(F)F)nc2ccccn12`, the “initial Tl+ fluorescence quench rate” value was 1.21 (inactive).
